Source: PubChem BioAssay (NCATS)
Values joined by “and” are separate entries in the source; they are usually repeats but may differ in a detail not shown here. Equal values may be shown once. Results filed as inconclusive are left out. Active and inactive are the calls of the source. Unless noted, calls follow the shape of the dose curve; as a rule, active = well fitted curve in the direction sought with a large enough effect; inconclusive = small, poorly fitted or top-dose-only effect, or another doubt; inactive = no such curve, though single readings can be large; an effect the other way counts as inactive or inconclusive.

Legend:
[1] = target: Cytochrome P450 3A4 (Homo sapiens) (UniProt P08684); experiment: qHTS Assay for Inhibitors and Substrates of Cytochrome P450 3A4 (AID 884); also: nearly all actives have a fitted effect of over 50% in size; also: potency is read from the fitted curve at half-maximal effect
Chain of Cytochrome P450 3A4 (Homo sapiens) (P08684 whole entry, looked up): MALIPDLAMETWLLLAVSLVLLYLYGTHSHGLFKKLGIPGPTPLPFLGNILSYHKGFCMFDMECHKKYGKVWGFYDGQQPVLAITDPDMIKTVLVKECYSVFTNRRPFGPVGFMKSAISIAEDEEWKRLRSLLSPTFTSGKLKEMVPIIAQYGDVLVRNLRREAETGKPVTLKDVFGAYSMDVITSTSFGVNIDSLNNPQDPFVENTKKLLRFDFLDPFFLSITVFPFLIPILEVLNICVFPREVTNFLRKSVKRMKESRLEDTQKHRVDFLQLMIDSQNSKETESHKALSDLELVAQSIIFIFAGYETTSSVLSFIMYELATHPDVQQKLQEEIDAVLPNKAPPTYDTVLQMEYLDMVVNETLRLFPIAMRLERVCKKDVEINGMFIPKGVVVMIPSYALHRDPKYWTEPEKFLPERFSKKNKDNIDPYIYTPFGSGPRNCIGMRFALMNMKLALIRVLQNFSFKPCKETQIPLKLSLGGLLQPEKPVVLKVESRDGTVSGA
In short: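 20 nM human CYP3A4 with 25 uM Luciferin-PPXE (at KM) in 200 mM KPO4, preincubated 10 min with compound; NADPH regeneration started a 60 min RT reaction. Luciferin detected by luminescence, normalized to 57 uM ketoconazole as full inhibition.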

[2] = Confirmation and Secondary Assay for Modulators of Hemoglobin Beta Chain Splicing at IVS2 654 locus (AID 910);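 also: per-well total GFP intensity by laser scanning cytometry after 2-day treatment; % of control where 0% means no effect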
In short: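 HeLa cells stably carrying EGFP interrupted by mutant beta-globin IVS2-654 intron (CMV-driven) were treated with compound for 2 days at 37C; corrected splicing was scored as total peak GFP intensity per well (488 nm excitation, 500-520 nm emission).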

[3] = Confirmation and Secondary Assay for Modulators of Hemoglobin Beta Chain Splicing at IVS2 705 locus (AID 930);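 also: HeLa cells stably expressing the EGFP-705 splicing reporter; GFP fluorescence per well restored by corrected splicing of the IVS2-705 intron in EGFP; % of control where 0% means no effect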
In short: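 HeLa EGFP-705 reporter; 500 cells/well, o/n 37C 5% CO2; cpd 2 d; 488 ex/500-520 em laser scan; total peak GFP intensity/well. Ref: 500 nM […] antisense PNA.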

[4] = target: Ubiquitin carboxyl-terminal hydrolase 1 (Homo sapiens) (UniProt O94782); experiment: Inhibitors of USP1/UAF1: Pilot qHTS (AID 504865);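 also: rhodamine fluorescence freed from ubiquitin-rhodamine substrate followed over time; top concentration of the series differs between compounds; % is scaled to controls: 0 for no effect and ±100 for the full control effect; nearly all actives have a fitted effect of over 35% in size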
Chain of Ubiquitin carboxyl-terminal hydrolase 1 (Homo sapiens) (O94782 whole entry, looked up): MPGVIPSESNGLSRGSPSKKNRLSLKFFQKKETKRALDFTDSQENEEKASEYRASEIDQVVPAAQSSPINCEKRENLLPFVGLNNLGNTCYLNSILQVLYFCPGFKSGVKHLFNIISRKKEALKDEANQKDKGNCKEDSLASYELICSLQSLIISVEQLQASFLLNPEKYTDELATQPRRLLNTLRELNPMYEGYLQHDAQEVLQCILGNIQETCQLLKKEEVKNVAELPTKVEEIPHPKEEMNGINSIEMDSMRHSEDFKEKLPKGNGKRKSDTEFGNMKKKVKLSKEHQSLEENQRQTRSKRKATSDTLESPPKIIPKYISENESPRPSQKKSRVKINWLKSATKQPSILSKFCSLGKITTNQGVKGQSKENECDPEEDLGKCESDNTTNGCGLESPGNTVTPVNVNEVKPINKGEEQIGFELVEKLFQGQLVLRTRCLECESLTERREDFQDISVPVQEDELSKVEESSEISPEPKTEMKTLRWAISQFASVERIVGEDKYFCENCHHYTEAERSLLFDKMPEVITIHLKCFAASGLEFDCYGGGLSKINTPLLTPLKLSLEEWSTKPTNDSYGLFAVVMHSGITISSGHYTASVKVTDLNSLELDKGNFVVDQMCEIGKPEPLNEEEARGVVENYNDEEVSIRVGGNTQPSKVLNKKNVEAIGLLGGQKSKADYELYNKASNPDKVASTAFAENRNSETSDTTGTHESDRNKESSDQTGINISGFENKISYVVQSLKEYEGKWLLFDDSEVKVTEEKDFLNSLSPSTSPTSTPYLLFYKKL
In short: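 In 50mM HEPES pH 7.8 containing 0.5mM EDTA, 1mM TCEP, 0.1 mg/ml BSA and 0.01% Tween-20, 1nM USP1/UAF1 is exposed to compound for 15 min, then Ub-Rho (150nM final) is added and fluorescence is read over time.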

[5] = tested on: Zika virus NS2B-NS3 protease; experiment: Primary screen GU AMC qHTS for Zika virus inhibitors (AID 1347154);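 also: 0% = no-inhibitor control and -100% = no-enzyme control; nearly all actives have a fitted effect of over 70% in size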
In short: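 Unlinked Zika NS2B hydrophilic domain/NS3 protease domain noncovalent complex (25 nM final) in 10 mM Tris-HCl pH 8.0, 0.01% Tween 20, with AMC peptide substrate. Fluorescence (ex 340, em 450 nm) change over 15 min, room temperature; percent inhibition fitted to 4-parameter Hill equation.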

[6] = Primary qHTS for small molecule stabilizers of the endoplasmic reticulum resident proteome: Secreted ER Calcium Modulated Protein (SERCaMP) assay (AID 1508630); also: % is scaled to controls: 0 for no effect and ±100 for the full control effect
In short: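 GLuc-SERCaMP-expressing SH-SY5Y cells, pretreated 16 h with compound, are challenged with thapsigargin to empty ER calcium stores; after 4 h, coelenterazine is added directly to the medium and luminescence is imaged.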

[7] = target: Cytochrome P450 3A4 (Homo sapiens) (UniProt P08684); experiment: qHTS Assay for Activators of Cytochrome P450 3A4 (AID 885); also: nearly all actives have a fitted effect of over 65% in size
In short: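 Quantitative HTS format: compounds preincubated with 20nM human CYP3A4 and Luciferin-PPXE substrate at KM, reaction started by NADPH regeneration, stopped after 60 min, luciferase luminescence read 20 min later.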

[8] = target: Cytochrome P450 1A2 (Homo sapiens) (UniProt P05177); experiment: p450-cyp1a2 (AID 410; calls by dose curve; also: potency is read from the fitted curve at half-maximal effect;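 as to activity change, negative = inhibition: -100% = full effect of reference inhibitor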)
Chain of Cytochrome P450 1A2 (Homo sapiens) (P05177 whole entry, looked up): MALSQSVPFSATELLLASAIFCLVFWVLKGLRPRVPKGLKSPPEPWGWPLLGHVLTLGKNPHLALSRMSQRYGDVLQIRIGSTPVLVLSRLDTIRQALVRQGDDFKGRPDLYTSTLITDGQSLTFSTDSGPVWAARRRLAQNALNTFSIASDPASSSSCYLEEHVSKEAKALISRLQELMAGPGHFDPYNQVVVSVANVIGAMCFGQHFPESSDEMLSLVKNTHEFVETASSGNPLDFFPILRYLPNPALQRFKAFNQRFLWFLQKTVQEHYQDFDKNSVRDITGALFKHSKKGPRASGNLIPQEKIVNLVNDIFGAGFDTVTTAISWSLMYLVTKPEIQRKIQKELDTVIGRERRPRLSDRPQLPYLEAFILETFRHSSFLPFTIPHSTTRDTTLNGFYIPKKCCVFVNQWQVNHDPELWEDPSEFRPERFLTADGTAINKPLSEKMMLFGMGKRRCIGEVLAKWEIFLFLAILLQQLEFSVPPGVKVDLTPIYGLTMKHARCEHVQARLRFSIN
In short: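 Human CYP1A2 (20nM) demethylated Luciferin-ME at its Km (100uM) in 100mM KPO4. After 10 min compound preincubation, NADPH regeneration ran the reaction 60 min at room temperature. Luciferin was read by luminescence, normalized to 57 uM furafylline.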

[9] = target: Glucocorticoid receptor (Homo sapiens) (UniProt P04150); experiment: GR-GFP Redistribution (AID 450;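 active = compounds whose dose series gives a full or clear partial fitted curve of increased nuclear translocation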; also: potency is read from the fitted curve at half-maximal effect); conditions: U2OS GR-GFP nuclear translocation, laser cytometry, 2 h
Chain of Glucocorticoid receptor (Homo sapiens) (P04150 whole entry, looked up, the tested form may be a part): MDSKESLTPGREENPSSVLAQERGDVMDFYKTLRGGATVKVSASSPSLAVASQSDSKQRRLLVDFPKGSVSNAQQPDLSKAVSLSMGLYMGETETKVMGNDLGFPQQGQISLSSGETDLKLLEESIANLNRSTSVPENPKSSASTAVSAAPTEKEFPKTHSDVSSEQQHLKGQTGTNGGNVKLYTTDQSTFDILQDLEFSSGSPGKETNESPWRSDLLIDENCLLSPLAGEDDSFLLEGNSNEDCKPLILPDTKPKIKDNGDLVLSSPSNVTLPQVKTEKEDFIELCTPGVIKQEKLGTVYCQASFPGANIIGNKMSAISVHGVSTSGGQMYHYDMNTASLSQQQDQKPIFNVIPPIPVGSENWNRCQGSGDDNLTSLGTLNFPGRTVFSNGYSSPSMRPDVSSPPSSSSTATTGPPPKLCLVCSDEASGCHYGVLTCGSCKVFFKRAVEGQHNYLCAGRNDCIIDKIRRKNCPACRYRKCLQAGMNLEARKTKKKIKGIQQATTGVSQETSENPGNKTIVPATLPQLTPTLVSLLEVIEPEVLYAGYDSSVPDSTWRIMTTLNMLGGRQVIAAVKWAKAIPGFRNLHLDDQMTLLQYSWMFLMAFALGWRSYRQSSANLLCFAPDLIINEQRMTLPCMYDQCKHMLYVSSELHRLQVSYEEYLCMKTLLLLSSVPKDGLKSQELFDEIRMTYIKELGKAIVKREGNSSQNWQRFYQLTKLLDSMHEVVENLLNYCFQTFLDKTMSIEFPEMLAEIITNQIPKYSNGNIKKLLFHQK

[10] = target: Glucocorticoid receptor (Homo sapiens) (UniProt P04150); experiment: GR-EFC Redistribution (AID 451; calls by dose curve; also: potency is read from the fitted curve at half-maximal effect); conditions: CHO-K1 GR-EFC translocation, beta-gal luminescence, 2 h
In short: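 CHO-K1 cells stably expressing nuclear-localized β-gal enzyme acceptor and GR fused C-terminally to the enzyme donor fragment; ligand-driven nuclear translocation restores β-gal by complementation. Compounds titrated up to 46 uM final, 2 h at 37 °C; luminescence read.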

[11] = target: Mitogen-activated protein kinase 10 (Mus musculus) (UniProt Q61831); experiment: JNK3 AlphaScreen Assay (AID 530; active = well fitted curve in either direction with a large enough effect, not every such curve was filed as active;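 also: kinase came from lysate of stimulated human HepG2 cells; signal reports phosphorylation of biotinylated GST-cJun 1-79 at Ser73 with 10 µM ATP; % is scaled to controls: 0 for no effect and ±100 for the full control effect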)
In short: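 JNK3 came from HepG2 lysates pre-activated with IL-1beta and TNF-alpha and phosphorylated biotinylated GST-cJun (1-79) at 10 uM ATP, pH 7.6, room temperature. Compounds were titrated. AlphaScreen signal used anti-phospho-cJun (Ser73) antibody.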

[12] = target: 3',5'-cyclic-AMP phosphodiesterase 4B (Homo sapiens) (UniProt Q07343); experiment: qHTS Assay for Inhibitors of PDE-IV (AID 607; active = well fitted activation curve with a large enough effect in the main read-out, with a control signal flat, not every such curve was filed as active; also: % of control where 0% means no effect)
Chain of 3',5'-cyclic-AMP phosphodiesterase 4B (Homo sapiens) (Q07343 whole entry, looked up): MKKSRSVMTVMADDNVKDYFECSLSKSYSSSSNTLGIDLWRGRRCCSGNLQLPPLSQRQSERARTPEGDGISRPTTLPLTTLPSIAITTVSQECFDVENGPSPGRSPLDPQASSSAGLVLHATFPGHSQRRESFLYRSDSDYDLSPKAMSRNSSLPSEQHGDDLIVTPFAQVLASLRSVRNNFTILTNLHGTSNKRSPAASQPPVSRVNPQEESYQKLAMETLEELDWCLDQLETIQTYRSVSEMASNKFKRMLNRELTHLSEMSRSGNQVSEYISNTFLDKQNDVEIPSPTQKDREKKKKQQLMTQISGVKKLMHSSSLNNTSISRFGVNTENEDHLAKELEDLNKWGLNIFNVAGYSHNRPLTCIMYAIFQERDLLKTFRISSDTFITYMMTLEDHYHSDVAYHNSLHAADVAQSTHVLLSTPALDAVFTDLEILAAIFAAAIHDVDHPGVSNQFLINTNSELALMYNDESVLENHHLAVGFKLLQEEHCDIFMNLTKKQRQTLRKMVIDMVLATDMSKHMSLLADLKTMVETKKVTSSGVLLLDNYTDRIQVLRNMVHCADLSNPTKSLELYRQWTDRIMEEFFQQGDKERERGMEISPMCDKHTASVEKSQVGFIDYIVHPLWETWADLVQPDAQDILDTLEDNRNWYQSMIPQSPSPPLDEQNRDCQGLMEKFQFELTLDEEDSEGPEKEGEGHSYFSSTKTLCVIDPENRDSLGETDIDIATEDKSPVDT
In short: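 Live HEK293 cells with a modified cyclic nucleotide-gated (CNG) channel report intracellular cAMP via membrane-potential dye fluorescence (ex 535/em 590 nm). Endogenous PDE-IV was targeted. Compounds were tested at up to 22.9 uM final; RO 20-1724 100 uM served as control.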

[13] = qHTS Assay for Lipid Storage Modulators (AID 1519; calls by dose curve); conditions: Drosophila S3 cells, BODIPY lipid droplet/cell ratio, laser cytometry, cells loaded with oleic acid
In short: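 Cells seeded at 5,000 per well were treated with compounds over a concentration series and loaded with oleic acid (400 uM, as added). Lipid droplet fluorescence (488 nm excitation, 500-530 nm channel) was read by laser-scanning cytometry and normalized to 20 uM Triacsin C.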

[14] = target: DNA dC->dU-editing enzyme APOBEC-3G (Homo sapiens) (UniProt Q9HC16); experiment: qHTS for inhibitors of Vif-A3G interactions: Validation (AID 588379); also: 0% is about no effect
Chain of DNA dC->dU-editing enzyme APOBEC-3G (Homo sapiens) (Q9HC16 whole entry, looked up): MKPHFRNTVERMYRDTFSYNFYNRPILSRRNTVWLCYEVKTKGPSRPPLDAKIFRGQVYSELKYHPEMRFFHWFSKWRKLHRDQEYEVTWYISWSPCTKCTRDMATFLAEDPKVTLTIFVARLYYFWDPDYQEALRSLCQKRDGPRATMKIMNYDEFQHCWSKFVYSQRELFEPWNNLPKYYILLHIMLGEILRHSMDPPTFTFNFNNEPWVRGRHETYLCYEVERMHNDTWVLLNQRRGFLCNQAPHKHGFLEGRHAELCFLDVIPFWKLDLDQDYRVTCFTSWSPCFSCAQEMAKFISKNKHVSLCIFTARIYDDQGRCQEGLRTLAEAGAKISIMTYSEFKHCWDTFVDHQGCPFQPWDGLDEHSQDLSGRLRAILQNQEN
In short: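 HeLa cells stably expressing Vif and A3G-eYFP, 700 cells/well, incubated overnight at 37 deg C, then exposed to compound overnight at 37 deg C. Inhibition of Vif-mediated degradation read as increased yellow fluorescence (Ex 488/Em 500-530) by laser-scanning cytometry.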

[15] = AP1 Signaling Pathway (AID 357; active = well fitted curve in either direction with a large enough effect, not every such curve was filed as active;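 also: ME-180 reporter cells stimulated with EGF at its EC50 level; % is scaled to controls: 0 for no effect and ±100 for the full control effect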); conditions: ME-180 AP-1-bla reporter, EGF-induced, beta-lactamase ratio, 5 h
In short: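 Cells are seeded overnight, exposed to compound titrations and an EC50 level of EGF for 5 hours at 37 °C, then loaded with CCF4 dye for 2.5 hours. Beta-lactamase activity under the AP-1 element is read as a blue/green ratio.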

[16] = Stat Signaling Pathway (AID 446; active = well fitted curve in either direction with a large enough effect, not every such curve was filed as active;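 also: ME-180 cervical cancer cells given 40 pM IL-6 alongside compound; SIE-controlled beta-lactamase reporter measured as 460/530 nm FRET emission ratio; % is scaled to controls: 0 for no effect and ±100 for the full control effect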); conditions: ME-180 (cervical carcinoma) SIE beta-lactamase reporter, IL-6 stimulated, 5 h
In short: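 IL-6/STAT signaling read in ME-180 cells via an SIE beta-lactamase reporter. Stimulus was 40 pM IL-6 (its AC50) for 5 hrs, so both activation and inhibition register.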

[17] = target: Guanine nucleotide-binding protein G(i) subunit alpha-1 (Homo sapiens) (UniProt P63096); experiment: qHTS Assay for Inhibitors of RGS12 GoLoco Motif Activity (Green Fluorophore) (AID 879);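 also: 0% = labeled peptide with Gαi1 and full inhibition = labeled peptide alone without protein; negative values mean loss of peptide binding seen as reduced polarization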
Chain of Guanine nucleotide-binding protein G(i) subunit alpha-1 (Homo sapiens) (P63096 whole entry, looked up): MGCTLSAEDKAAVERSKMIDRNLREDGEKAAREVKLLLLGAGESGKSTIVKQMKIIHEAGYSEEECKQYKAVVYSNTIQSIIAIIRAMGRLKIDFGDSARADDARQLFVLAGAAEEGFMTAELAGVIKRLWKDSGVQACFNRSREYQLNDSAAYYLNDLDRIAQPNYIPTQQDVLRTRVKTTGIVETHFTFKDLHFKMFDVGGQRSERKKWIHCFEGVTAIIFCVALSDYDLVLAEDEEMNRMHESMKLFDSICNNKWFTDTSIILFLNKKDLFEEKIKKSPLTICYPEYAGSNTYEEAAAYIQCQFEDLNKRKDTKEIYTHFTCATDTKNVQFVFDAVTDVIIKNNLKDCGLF
In short: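 Fluorescence polarization assay: 50 nM Gαi1 with 10 nM FITC-labeled RGS12 GoLoco peptide in 10 mM Tris pH 7.5, 150 mM NaCl, 0.1 mM GDP, 0.05% NP40, 10 min at room temperature with compound.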

[18] = target: Cytochrome P450 2C19 (Homo sapiens) (UniProt P33261); experiment: qHTS Assay for Inhibitors and Substrates of Cytochrome P450 2C19 (AID 899); also: % is scaled to controls: 0 for no effect and ±100 for the full control effect; nearly all actives have a fitted effect of over 60% in size
Chain of Cytochrome P450 2C19 (Homo sapiens) (P33261 whole entry, looked up): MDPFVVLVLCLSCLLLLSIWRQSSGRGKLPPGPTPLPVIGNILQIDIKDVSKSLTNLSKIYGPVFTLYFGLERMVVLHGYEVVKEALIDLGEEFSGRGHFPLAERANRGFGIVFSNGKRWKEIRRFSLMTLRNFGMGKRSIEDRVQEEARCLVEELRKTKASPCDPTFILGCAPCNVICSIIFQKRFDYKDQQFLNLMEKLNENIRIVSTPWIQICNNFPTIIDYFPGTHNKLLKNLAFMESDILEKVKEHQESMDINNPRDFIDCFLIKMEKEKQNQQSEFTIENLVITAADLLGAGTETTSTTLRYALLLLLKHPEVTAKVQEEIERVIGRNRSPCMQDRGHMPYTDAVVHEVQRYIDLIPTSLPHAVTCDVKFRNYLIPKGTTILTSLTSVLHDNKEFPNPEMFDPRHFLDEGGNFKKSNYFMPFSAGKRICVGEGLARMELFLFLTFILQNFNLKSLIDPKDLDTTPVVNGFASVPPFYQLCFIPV
In short: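 Human CYP2C19 (5nM) with Luciferin-H EGE at 10uM (its KM) in 50mM KPO4 was preincubated with compound for 10 min at 37C. NADPH regeneration started a 60 min 37C reaction. Luciferin was read by luminescence, normalized to 57uM ketoconazole.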

[19] = target: Pyruvate kinase (Leishmania mexicana) (UniProt Q27686); experiment: qHTS Validation Assay for Inhibitors of Leishmania Mexicana Pyruvate Kinase (AID 945);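 also: 0% = DMSO only neutral control wells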
In short: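 Substrate mix (0.5 mM PEP, 0.1 mM ADP, 7 mM MgCl2, 50 mM KCl, pH 7.2 imidazole) received compound by pin tool, then 0.2 nM LmPYK E451W. After 1 h at room temperature, PKLight was added and luminescence measured.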

[20] = target: Pyruvate kinase PKM (Homo sapiens) (UniProt P14618); experiment: qHTS Assay for Activators of Human Muscle Pyruvate Kinase (AID 954; active = well fitted curve in the direction sought with a large enough effect, not every such curve was filed as active;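 also: 0% = uninhibited enzyme and -100% = no enzyme or full thiadiazolimine inhibition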)
In short: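 Enzyme was run at intermediate activity so both inhibitors and activators could be detected. ATP formed from ADP and PEP by 0.1 nM human PKM2 during a 1 h room-temperature incubation was quantified by coupled luciferase luminescence.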

[21] = target: Alpha-galactosidase A (Homo sapiens) (UniProt P06280); experiment: Counterscreen for Glucocerebrosidase Inhibitors: qHTS Assay for Human alpha-Galactosidase at pH 4.5 (AID 992); also: 0% is about no effect
Chain of Alpha-galactosidase A (Homo sapiens) (P06280 whole entry, looked up): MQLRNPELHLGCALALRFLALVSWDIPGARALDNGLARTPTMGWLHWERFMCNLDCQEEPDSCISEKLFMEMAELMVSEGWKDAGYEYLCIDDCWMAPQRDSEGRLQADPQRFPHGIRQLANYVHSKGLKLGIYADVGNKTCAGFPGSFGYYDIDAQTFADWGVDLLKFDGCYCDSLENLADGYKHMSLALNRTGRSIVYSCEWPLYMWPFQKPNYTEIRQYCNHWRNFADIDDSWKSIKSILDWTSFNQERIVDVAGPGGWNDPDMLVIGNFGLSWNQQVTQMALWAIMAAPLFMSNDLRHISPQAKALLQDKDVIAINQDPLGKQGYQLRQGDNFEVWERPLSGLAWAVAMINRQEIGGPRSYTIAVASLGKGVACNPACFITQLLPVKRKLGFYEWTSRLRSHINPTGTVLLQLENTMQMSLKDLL
In short: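 Read-out is 4-methylumbelliferone fluorescence (365 nm excitation, 440 nm emission) after a pH 10 NaOH/glycine stop. Reactions held 2 nM enzyme and 80 uM substrate at pH 4.5 for 20 min at room temperature.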

[22] = target: alpha-glucosidase (Oryza sativa, rice) (UniProt Q653V4); experiment: Counterscreen for Glucocerebrosidase Inhibitors: qHTS Assay for Rice alpha-Glucosidase at pH 5.0 (AID 997);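 also: 0% = full activity with enzyme and -100% = basal without enzyme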
In short: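 Rice alpha-glucosidase (4 nM final) with 400 uM 4-methylumbelliferyl-alpha-D-glucopyranoside in citrate buffer pH 5.0, 20 min at room temperature, stopped at pH 10; fluorescence 365/440 nm, compounds 0.7 nM–77 uM, AC50 from Hill fits.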

[23] = measured here: cell count channel max response
[24] = measured here: lipid channel max response

CC1OC(OC2C(CO)OC(OC3C(CO)OC(O)C(O)C3O)C(O)C2O)C(O)C(O)C1NC1C=C(CO)C(O)C(O)C1O (stereo not given)
inactive: Potency [1] | outcome [2] | outcome [3] | Potency [4] | Potency [5] | Potency [6]

CC(=O)N(OCc1ccccc1)[C@@H]1c2cc(C#N)ccc2OC(C)(C)[C@H]1O
inactive: Potency [7] | Potency [5] | Potency [6]
active: Potency [1] 15.8 µM

N[C@@H](C(=O)O)c1ccc(C(=O)O)cc1
10.8%: max response [13, 23]
17.4%: max response [13, 24]
inactive: Potency [8] | Potency [9] > 46 µM | Potency [10] > 46 µM | Potency [11] | Potency [12] | activity change, negative = inhibition ([13]; at 57.5 µM (top of the series)) 5.37% | Potency [4] | Potency [14] | Potency [5]

Fc1ccc(C(c2ccc(F)cc2)N2CCN(C/C=C\c3ccccc3)CC2)cc1
inactive: activity change, negative = inhibition ([15]; at 17.2 µM (top of the series)) -7.16% | activity change, negative = inhibition ([15]; at 38 µM (top of the series)) 2.24% | activity, negative = inhibition ([16]; at 17.2 µM (top of the series)) 10.1% | activity, negative = inhibition ([16]; at 38 µM (top of the series)) -6.11% | Potency [9] > 46 µM and > 20.6 µM | Potency [11] | Potency [12] | outcome [17] | Potency [1] | Potency [18] | Potency [19] | outcome [20] | outcome [21] | outcome [22] | activity change, negative = inhibition ([13]; at 25.7 µM (top of the series)) -8.39% | Potency [5]
-22.1%: max response [13, 24]
-13.5%: max response [13, 23]
active: Potency [8] 15.8 µM
